# Measurements as given in PMC7862700, “An all-to-all approach to the identification of sequence-specific readers for epigenetic DNA modifications on cytosine”.
# How the values were obtained:
# Test in all cases: DAPPL (digital affinity profiling via proximity ligation, sequencing); 10 mM Tris-HCl pH 7.5, 50 mM NaCl, 1 mM DTT, 4% glycerol, room temperature, 30 min; GST-TFs on glutathione beads, 16-mer random dsDNA library, 0.1% formaldehyde crosslink after washing; high values mean tight binding
# [1] = biological target: T1, FLI1 (Homo sapiens, UniProt Q01543 1-452); conditions: protein: recombinant; tags: N-terminal GST; dsDNA, one strand shown
# T1 sequence: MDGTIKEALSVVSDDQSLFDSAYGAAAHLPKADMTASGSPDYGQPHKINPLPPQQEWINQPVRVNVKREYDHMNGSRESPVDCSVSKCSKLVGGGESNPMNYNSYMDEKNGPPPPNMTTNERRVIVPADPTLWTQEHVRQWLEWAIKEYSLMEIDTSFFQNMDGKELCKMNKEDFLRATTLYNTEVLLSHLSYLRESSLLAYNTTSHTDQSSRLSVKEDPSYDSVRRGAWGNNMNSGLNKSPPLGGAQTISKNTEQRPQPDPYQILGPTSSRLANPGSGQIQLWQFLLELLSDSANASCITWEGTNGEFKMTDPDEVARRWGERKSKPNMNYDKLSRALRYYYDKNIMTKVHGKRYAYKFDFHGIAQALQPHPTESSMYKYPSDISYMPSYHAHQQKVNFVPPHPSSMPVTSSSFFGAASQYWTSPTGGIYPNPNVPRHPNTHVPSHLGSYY
# Summary of the method: (§1)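 The binding signal reported is, for every hexamer, its read frequency for a factor over its read frequency for the tag-only sample. Reads came from pools of yeast-expressed, GST-fused human transcription factors on glutathione beads, barcoded with DNA and mixed with that sample, which were incubated with 200 nmole of a random double-stranded 16-mer DNA library in Tris/NaCl/DTT/glycerol buffer at room temperature for 30 min. After washing, the pools were crosslinked with 0.1% formaldehyde, proximity-ligated with BsaI/T4 ligase for 1 h at 37 °C, PCR-amplified and sequenced on an Illumina NextSeq500.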
# [2] = biological target: T2, ELK1 (Homo sapiens, UniProt P19419 1-428); conditions: protein: recombinant; tags: N-terminal GST; dsDNA, one strand shown
# T2 sequence: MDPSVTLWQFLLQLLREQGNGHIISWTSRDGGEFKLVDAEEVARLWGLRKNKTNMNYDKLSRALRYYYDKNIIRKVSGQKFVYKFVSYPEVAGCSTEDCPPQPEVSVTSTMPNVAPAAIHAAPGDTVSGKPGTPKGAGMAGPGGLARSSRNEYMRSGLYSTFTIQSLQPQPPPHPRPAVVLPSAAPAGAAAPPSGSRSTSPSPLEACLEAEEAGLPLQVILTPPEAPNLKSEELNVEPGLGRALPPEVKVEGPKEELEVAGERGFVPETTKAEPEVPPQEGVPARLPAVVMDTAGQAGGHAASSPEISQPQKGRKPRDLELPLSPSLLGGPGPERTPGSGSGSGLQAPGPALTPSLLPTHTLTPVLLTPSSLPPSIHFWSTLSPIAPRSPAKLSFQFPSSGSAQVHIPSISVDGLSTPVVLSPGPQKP
# Summary of the method: as §1
# [3] = biological target: T3, GABPA (Homo sapiens, UniProt Q06546 1-454); conditions: protein: recombinant; tags: N-terminal GST; dsDNA, one strand shown
# T3 sequence: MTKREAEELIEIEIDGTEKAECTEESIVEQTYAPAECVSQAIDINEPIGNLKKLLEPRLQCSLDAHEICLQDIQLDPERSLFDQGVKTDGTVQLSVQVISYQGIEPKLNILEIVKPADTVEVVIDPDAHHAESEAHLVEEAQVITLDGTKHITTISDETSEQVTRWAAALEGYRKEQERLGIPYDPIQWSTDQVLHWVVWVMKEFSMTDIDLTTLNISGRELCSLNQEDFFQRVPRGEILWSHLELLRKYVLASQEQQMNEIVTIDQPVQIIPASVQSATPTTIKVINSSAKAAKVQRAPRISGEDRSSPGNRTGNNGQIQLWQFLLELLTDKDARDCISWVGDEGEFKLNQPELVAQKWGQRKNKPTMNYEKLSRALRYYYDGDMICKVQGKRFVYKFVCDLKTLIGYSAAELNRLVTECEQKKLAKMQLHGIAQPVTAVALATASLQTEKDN
# Summary of the method: as §1
# [4] = biological target: T4, ERG (Homo sapiens, UniProt P11308 1-479); conditions: protein: recombinant; tags: N-terminal GST; dsDNA, one strand shown
# T4 sequence: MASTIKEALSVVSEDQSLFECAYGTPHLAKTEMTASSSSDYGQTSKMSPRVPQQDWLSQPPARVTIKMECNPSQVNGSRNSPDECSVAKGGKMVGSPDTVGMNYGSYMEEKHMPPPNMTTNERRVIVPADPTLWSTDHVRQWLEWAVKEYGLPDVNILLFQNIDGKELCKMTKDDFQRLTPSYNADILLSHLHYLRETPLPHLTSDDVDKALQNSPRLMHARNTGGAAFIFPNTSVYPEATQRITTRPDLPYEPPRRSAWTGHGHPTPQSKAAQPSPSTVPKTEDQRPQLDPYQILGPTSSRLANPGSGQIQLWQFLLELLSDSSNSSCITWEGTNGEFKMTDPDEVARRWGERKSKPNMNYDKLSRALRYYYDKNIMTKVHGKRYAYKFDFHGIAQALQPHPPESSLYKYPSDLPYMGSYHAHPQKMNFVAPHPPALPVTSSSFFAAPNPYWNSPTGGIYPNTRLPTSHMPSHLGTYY
# Summary of the method: as §1
# [5] = biological target: ELF1 (Homo sapiens, UniProt P32519 1-619); conditions: protein: recombinant; tags: N-terminal GST; dsDNA, one strand shown
# Summary of the method: as §1
# [6] = biological target: T5, EHF (Homo sapiens, UniProt Q9NZC4 1-300); conditions: protein: recombinant; tags: N-terminal GST; dsDNA, one strand shown
# T5 sequence: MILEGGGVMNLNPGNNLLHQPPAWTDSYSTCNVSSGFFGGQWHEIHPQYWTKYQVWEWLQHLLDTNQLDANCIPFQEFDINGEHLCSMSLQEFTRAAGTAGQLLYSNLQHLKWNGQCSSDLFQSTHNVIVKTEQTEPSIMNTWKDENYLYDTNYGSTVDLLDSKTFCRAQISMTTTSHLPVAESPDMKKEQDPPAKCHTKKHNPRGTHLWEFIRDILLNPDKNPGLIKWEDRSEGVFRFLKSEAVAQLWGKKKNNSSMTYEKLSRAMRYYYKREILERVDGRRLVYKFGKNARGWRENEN
# Summary of the method: as §1
# [7] = biological target: SPI1 (Homo sapiens, UniProt P17947 1-270); conditions: protein: recombinant; tags: N-terminal GST; dsDNA, one strand shown
# Summary of the method: as §1
# [8] = biological target: SPIB (Homo sapiens, UniProt Q01892 1-262); conditions: protein: recombinant; tags: N-terminal GST; dsDNA, one strand shown
# Summary of the method: as §1
# [9] = biological target: T6, ELK3 (Homo sapiens, UniProt P41970 1-407); conditions: protein: recombinant; tags: N-terminal GST; dsDNA, one strand shown
# T6 sequence: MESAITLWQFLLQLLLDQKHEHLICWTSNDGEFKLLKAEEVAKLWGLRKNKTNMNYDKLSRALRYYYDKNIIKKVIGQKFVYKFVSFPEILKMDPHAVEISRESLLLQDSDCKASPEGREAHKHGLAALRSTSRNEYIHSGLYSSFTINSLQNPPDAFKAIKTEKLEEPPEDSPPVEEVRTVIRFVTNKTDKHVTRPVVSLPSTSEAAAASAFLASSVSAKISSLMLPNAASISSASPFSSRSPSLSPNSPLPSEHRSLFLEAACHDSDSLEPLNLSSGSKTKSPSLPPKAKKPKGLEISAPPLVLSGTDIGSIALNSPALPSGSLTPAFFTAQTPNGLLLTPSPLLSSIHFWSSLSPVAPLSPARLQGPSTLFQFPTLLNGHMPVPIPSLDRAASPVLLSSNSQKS
# Summary of the method: as §1
# [10] = biological target: T7, FEV (Homo sapiens, UniProt Q99581 1-238); conditions: protein: recombinant; tags: N-terminal GST; dsDNA, one strand shown
# T7 sequence: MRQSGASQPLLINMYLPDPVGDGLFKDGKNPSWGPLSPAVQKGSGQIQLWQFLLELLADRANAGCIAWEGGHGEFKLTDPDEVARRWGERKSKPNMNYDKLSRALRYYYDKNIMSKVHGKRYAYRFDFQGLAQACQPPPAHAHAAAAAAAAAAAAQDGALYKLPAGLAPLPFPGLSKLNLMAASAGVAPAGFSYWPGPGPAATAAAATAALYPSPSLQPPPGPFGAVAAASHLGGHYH
# Summary of the method: as §1
# [11] = biological target: ETV5 (Homo sapiens, UniProt P41161 1-510); conditions: protein: recombinant; tags: N-terminal GST; dsDNA, one strand shown
# Summary of the method: as §1
# [12] = biological target: HSF1 (Homo sapiens, UniProt Q00613 1-529); conditions: protein: recombinant; tags: N-terminal GST; chain copies: 3; dsDNA, one strand shown
# Summary of the method: as §1
# [13] = biological target: T8, SPIC (Homo sapiens, UniProt Q8N5J4 1-248); conditions: protein: recombinant; tags: N-terminal GST; dsDNA, one strand shown
# T8 sequence: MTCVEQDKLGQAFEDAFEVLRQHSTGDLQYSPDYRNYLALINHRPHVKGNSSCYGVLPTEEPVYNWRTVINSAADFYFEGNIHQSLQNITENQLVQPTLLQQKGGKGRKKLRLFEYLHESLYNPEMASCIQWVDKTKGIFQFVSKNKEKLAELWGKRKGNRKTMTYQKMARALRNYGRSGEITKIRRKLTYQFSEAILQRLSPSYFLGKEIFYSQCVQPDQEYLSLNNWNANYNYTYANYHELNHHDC
# Summary of the method: as §1
# [14] = biological target: ELF4 (Homo sapiens, UniProt Q99607 1-663); conditions: protein: recombinant; tags: N-terminal GST; dsDNA, one strand shown
# Summary of the method: as §1
# [15] = biological target: T9, ELK4 (Homo sapiens, UniProt P28324-2 1-405); conditions: protein: recombinant; tags: N-terminal GST; dsDNA, one strand shown
# T9 sequence: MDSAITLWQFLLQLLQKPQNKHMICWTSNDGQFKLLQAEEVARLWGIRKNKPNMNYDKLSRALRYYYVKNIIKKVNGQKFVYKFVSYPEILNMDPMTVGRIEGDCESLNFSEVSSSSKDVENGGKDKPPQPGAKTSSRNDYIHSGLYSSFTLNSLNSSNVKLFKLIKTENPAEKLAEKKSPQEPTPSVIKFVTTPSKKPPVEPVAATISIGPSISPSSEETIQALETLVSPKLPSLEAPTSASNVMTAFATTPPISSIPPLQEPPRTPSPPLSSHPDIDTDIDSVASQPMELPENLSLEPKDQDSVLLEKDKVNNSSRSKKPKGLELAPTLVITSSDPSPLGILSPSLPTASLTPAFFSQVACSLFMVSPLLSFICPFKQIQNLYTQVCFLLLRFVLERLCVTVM
# Summary of the method: as §1
# [16] = biological target: T10, ETV2 (Homo sapiens, UniProt O00321 1-342); conditions: protein: recombinant; tags: N-terminal GST; dsDNA, one strand shown
# T10 sequence: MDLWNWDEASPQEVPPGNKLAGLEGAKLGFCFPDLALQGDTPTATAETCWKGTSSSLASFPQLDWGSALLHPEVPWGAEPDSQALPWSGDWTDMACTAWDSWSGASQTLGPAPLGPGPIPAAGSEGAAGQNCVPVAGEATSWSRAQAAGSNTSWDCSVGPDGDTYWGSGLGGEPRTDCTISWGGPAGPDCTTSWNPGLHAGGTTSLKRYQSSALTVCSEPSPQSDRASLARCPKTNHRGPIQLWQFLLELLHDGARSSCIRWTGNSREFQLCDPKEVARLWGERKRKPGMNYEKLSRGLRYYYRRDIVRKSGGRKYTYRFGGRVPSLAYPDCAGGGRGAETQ
# Summary of the method: as §1
# [17] = biological target: T11, ELF3 (Homo sapiens, UniProt P78545 1-371); conditions: protein: recombinant; tags: N-terminal GST; dsDNA, one strand shown
# T11 sequence: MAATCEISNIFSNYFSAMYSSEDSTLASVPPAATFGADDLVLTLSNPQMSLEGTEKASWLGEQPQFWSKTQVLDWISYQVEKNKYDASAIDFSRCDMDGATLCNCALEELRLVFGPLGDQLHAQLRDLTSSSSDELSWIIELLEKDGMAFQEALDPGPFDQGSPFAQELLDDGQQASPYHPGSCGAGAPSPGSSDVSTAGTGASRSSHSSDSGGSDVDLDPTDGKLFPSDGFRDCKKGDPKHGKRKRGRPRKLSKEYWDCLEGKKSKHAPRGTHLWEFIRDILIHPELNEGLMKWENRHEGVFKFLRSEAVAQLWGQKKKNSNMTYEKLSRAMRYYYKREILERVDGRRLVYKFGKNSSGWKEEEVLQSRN
# Summary of the method: as §1
# [18] = biological target: CRX (Homo sapiens, UniProt O43186 1-299); conditions: protein: recombinant; tags: N-terminal GST; dsDNA, one strand shown
# Summary of the method: as §1
# [19] = biological target: ETV1 (Homo sapiens, UniProt P50549 1-477); conditions: protein: recombinant; tags: N-terminal GST; dsDNA, one strand shown
# Summary of the method: as §1
# Sequence of ELF4 (Q99607 whole entry): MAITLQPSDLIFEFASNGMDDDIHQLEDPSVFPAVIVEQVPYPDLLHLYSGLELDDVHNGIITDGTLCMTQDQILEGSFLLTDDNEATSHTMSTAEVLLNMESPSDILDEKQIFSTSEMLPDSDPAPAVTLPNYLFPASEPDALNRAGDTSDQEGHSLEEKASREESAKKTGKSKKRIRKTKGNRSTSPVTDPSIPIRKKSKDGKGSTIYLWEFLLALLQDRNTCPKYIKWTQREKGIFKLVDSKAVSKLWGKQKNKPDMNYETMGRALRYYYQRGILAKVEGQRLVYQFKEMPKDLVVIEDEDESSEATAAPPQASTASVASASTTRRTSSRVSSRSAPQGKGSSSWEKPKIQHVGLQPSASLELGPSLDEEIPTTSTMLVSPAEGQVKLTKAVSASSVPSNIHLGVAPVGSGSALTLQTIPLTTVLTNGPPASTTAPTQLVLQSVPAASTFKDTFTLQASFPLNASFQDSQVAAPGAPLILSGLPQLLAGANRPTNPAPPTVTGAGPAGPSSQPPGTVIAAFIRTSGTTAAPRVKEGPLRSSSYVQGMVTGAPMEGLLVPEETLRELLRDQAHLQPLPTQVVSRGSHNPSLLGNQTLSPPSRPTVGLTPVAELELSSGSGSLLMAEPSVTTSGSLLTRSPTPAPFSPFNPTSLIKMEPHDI
# Sequence of ETV1 (P50549 whole entry): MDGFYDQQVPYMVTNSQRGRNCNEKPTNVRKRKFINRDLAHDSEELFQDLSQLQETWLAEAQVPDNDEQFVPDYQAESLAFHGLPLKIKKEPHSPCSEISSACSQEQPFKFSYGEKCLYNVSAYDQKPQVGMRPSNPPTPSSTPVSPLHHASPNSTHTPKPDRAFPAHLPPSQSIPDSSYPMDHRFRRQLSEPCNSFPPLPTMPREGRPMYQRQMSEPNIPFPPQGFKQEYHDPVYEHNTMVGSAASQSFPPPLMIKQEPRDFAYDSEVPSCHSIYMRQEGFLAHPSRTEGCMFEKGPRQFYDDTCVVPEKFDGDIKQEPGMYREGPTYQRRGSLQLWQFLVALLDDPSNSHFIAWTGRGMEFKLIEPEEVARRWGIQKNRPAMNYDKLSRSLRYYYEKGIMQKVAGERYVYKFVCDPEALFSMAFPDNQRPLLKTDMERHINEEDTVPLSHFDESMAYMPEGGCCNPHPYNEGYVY
# Sequence of CRX (O43186 whole entry): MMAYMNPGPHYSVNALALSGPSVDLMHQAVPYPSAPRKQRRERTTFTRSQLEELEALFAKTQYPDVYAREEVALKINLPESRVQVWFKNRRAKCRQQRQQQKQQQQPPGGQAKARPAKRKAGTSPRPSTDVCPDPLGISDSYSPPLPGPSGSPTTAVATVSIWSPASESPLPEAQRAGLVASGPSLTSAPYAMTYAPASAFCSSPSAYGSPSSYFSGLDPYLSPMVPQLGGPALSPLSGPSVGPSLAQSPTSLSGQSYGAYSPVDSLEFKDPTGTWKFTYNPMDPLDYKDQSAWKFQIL
# Sequence of ELF1 (P32519 whole entry): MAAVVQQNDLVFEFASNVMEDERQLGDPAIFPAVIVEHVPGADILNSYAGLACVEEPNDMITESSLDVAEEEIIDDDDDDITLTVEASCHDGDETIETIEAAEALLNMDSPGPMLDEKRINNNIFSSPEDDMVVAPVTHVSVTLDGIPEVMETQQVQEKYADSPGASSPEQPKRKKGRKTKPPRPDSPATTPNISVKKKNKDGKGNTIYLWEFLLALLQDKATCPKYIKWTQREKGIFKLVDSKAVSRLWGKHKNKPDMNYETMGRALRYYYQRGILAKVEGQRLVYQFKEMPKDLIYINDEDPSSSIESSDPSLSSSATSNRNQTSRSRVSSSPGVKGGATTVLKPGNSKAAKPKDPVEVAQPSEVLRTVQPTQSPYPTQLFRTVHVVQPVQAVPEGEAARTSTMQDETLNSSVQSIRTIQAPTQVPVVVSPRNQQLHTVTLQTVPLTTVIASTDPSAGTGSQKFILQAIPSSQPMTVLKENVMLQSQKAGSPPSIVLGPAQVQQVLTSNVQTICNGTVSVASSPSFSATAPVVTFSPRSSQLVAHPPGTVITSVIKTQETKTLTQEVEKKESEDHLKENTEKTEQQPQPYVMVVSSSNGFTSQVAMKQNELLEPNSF
# Sequence of ETV5 (P41161 whole entry): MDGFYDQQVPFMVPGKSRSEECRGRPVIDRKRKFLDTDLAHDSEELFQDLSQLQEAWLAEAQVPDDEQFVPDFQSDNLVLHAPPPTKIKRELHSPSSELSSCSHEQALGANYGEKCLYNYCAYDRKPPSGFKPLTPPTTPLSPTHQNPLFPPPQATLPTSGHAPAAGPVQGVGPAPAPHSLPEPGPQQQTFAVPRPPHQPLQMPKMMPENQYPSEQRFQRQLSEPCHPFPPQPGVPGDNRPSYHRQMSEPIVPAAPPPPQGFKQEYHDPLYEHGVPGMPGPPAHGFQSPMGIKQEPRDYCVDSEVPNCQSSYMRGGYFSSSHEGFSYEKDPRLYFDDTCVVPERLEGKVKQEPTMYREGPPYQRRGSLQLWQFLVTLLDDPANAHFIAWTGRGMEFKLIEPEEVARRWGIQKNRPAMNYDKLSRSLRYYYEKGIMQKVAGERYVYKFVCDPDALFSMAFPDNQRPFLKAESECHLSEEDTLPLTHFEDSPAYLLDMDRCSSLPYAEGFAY
# Sequence of HSF1 (Q00613 whole entry): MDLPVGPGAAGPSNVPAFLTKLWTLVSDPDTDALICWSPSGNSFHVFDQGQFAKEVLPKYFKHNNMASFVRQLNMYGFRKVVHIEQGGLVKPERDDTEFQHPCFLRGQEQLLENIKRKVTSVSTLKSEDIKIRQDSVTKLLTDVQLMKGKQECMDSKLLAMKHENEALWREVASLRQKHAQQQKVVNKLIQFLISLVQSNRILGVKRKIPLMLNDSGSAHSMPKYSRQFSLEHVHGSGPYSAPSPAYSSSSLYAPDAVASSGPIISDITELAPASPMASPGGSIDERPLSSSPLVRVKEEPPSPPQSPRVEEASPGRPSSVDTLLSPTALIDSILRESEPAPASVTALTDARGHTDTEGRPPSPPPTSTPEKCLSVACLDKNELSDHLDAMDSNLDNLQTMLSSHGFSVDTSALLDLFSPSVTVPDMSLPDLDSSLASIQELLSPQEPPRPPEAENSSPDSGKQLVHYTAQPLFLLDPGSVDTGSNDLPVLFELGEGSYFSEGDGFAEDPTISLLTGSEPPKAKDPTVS
# Sequence of SPIB (Q01892 whole entry): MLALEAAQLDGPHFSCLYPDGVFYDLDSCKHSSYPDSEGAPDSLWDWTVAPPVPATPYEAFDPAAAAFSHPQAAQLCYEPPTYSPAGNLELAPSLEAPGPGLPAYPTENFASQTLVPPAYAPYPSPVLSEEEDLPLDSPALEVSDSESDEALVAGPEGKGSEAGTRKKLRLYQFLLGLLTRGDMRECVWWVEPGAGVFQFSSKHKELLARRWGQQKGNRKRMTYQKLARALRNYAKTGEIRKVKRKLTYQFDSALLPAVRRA
sequence,measurement,setting,value
TCCTTC,binding signal,[1],"2.2 fold enrichment (6-mer frequency, TF over GST control)"
same,binding signal,[2],"2 fold enrichment (6-mer frequency, TF over GST control)"
same,binding signal,[3],"2.01 fold enrichment (6-mer frequency, TF over GST control)"
same,binding signal,[4],"2.44 fold enrichment (6-mer frequency, TF over GST control)"
same,binding signal,[5],"2.05 fold enrichment (6-mer frequency, TF over GST control)"
same,binding signal,[6],"2 fold enrichment (6-mer frequency, TF over GST control)"
same,binding signal,[7],"2.15 fold enrichment (6-mer frequency, TF over GST control)"
same,binding signal,[8],"2.16 fold enrichment (6-mer frequency, TF over GST control)"
same,binding signal,[9],"2.3 fold enrichment (6-mer frequency, TF over GST control)"
same,binding signal,[10],"2.2 fold enrichment (6-mer frequency, TF over GST control)"
same,binding signal,[11],"2.1 fold enrichment (6-mer frequency, TF over GST control)"
same,binding signal,[12],"2.13 fold enrichment (6-mer frequency, TF over GST control)"
same,binding signal,[13],"2.26 fold enrichment (6-mer frequency, TF over GST control)"
same,binding signal,[14],"2.08 fold enrichment (6-mer frequency, TF over GST control)"
same,binding signal,[15],"2.04 fold enrichment (6-mer frequency, TF over GST control)"
same,binding signal,[16],"2.47 fold enrichment (6-mer frequency, TF over GST control)"
same,binding signal,[17],"1.85 fold enrichment (6-mer frequency, TF over GST control)"
same,binding signal,[18],"1.72 fold enrichment (6-mer frequency, TF over GST control)"
same,binding signal,[19],"2.05 fold enrichment (6-mer frequency, TF over GST control)"
